Only some compounds are listed: those with a hit (about 12% of all), similar ones and a draw of the others.
HP1b binding inh – HP1-beta chromodomain-methylated histone interaction inhibition; Potency, µM (doses to about 114 µM), actives largely listed as inhibitors; AID 540317; actives 0.56% (n = 390,000); AlphaScreen HP1-beta / biotin-H3K9me3 peptide binding; note: nearly all actives have a fitted effect of over 70% in size
Target sequence (P83916 whole entry, looked up): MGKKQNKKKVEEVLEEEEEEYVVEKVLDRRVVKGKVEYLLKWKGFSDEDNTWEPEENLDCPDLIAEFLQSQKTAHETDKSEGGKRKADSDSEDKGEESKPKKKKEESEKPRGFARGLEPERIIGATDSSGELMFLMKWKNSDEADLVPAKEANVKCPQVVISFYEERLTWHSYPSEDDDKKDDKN
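AlphaScreen: HP1-beta (50 nM) preformed 30 min with biotin-H3(1-18)K9me3 peptide (50 nM) in PBS pH 7.4, 0.01% Tween-20. Compound added for 30 min at RT, then streptavidin donor/nickel chelate acceptor beads (10 ug/mL) for 30 min.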
G9a inh – blocks human histone lysine methyltransferase G9a; actives 8.8% (n = 350,000); G9a H3K9 monomethylation, AlphaScreen, 2 h; Q96KQ7; AID 504332; Potency, µM (titrated, usually from 102 µM), most hits filed as inhibitors; note: nearly all actives have a fitted effect of over 75% in size
Target sequence (Q96KQ7 913-1193 limits assumed): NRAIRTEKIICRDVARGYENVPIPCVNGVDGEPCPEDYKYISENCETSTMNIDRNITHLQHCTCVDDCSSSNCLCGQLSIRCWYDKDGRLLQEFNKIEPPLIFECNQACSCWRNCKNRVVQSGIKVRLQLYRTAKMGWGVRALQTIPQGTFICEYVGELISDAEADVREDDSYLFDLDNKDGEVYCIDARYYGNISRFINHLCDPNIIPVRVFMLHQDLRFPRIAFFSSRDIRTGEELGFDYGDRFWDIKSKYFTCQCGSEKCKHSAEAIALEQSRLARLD
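G9a (20 nM) preincubated 15 min RT with compounds, then 500 nM biotinylated H3K9 peptide and 20 uM SAM added; 2 h RT reaction. Monomethyl-H3K9 product detected by AlphaScreen with anti-H3K9me1 antibody, streptavidin donor and anti-rabbit IgG acceptor beads.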
BAZ2B inh – inhibitors of human BAZ2B bromodomain. AlphaScreen BAZ2B-H3K14Ac peptide displacement. Potency, µM (titrated, usually from 114 µM), usual class: inhibitors. actives 4.4% (n = 360,000). AID 504333; note: nearly all actives have a fitted effect of over 60% in size
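BAZ2B (50 nM) with biotin-H3(5-23)K14Ac peptide (50 nM) in PBS pH 7.4, 0.01% Tween-20, preformed 30 min, then compound 30 min at room temperature; top concentration 110uM. AlphaScreen streptavidin donor/nickel chelate acceptor beads (10 ug/mL final), 20 min dark, signal read.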
JMJD2A Tudor inh – inhibitors of human JMJD2A Tudor domain; O75164; AlphaScreen JMJD2A-Tudor / H3K4me3 peptide binding; Potency, µM (titrated, usually from 114 µM), hits mostly inhibitors; actives 4.4% (n = 390,000); AID 504339; note: nearly all actives have a fitted effect of over 50% in size
PLK1 PBD inh – blocks phosphopeptide binding to human PLK1 polo-box domain; actives 2.8% (n = 360,000); AID 720504; Plk1 PBD binding of FITC phosphopeptide, fluorescence polarization; Potency, µM, hits mostly inhibitors; P53350; note: series mostly up to about 57 µM; nearly all actives have a fitted effect of over 65% in size
Sfp inh – Sfp phosphopantetheinyl transferase inhibition; AID 1490; Biochemical Sfp PPTase activity, qHTS; Q9F4F7; Potency, µM, actives largely listed as inhibitors; actives 3.5% (n = 310,000);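 note: the enzyme is Sfp with the accession as filed and its product quenches rhodamine fluorescence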
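Fluorescence-quenching assay: 15 nM Sfp-PPTase preincubated 15 min at room temperature with compound, then 5 uM rhodamine-CoA and 12.5 uM BHQ-2-labelled YbbR peptide added. Fluorescence (ex 525/em 598 nm) read at start and after 30 min; difference gives rate.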
A number is an active result; i = inactive; ? = inconclusive; nt = not tested or not shown; ! = not active in a repeat; [ ] = another dose, or the depositor's remark. Calls come from the whole dose curve; as a rule, active = well fitted curve in the direction sought with a large enough effect; inconclusive = small, poorly fitted or top-dose-only effect, or another doubt; inactive = no such curve, though single readings can be large; an effect the other way counts as inactive or inconclusive.

SMILES	HP1b binding inh	G9a inh	BAZ2B inh	JMJD2A Tudor inh	PLK1 PBD inh	Sfp inh
COc1ccc(-c2cc(C(F)(F)F)nc(SCc3cccc(C(=O)O)c3)n2)cc1	i	i	i	?	21µM	i
Cc1c(C)c2cc(Cl)c(OC(C)C(=O)NCCN3CCOCC3)cc2oc1=O (centres undefined)	i	i	i	?	24µM	i
CCCC(C)C(=O)Nc1nc(C)c(-c2csc(Nc3ccccc3OC)n2)s1 (centres undefined)	i	7.9µM	?	?	i	?
O=C(Nc1cc([N+](=O)[O-])ccc1N1CCOCC1)c1cccs1	i	i	i	i	i	i
COc1c(OC(C)=O)c(=O)n2c3ccccc3c3ccnc1c32	i	i[12.7 µM]	i	i	24µM	nt
O=C(CCN1CCOCC1)c1ccc(Br)cc1	i	nt	i	i	11.9µM	i
Cc1cc(C)c(/C=C(\C#N)C(N)=S)c(C)c1	i	45µM	i	i	i	i
O=C(O/N=C1/CCCc2occc21)c1ccc(F)cc1	i	i	i	?	12µM	i
COc1cccc(CNC(=O)CSC2=Nc3ccccc3C3=NC(C)C(=O)N23)c1OC (centres undefined)	i	i	i	i	nt	nt
COc1cccc(C2c3c(ncn(CCCN4CCOCC4)c3=N)Oc3ccc4ccccc4c32)c1 (centres undefined)	nt	nt	nt	28µM	nt	nt
CCOC(=O)C(C(C)C)C(N)Cc1ccc(F)cc1 (centres undefined)	i	i	50µM	?	i	i
CCC(=O)OCCNc1cc(SCCC(=O)OC)c2nonc2c1[N+](=O)[O-]	i	12.6µM	i	i	?	i
Cc1ccc(-n2c(=O)[nH]c3sc4c(c3c2=O)CCCC4)cc1	i	i	i	i	nt	nt
Cc1cccc(Nc2cc(C)nc3ccccc23)c1	i	nt	i	i	i	i
CCCCCCCCCCOC(=O)Cn1c(COc2cccc(C)c2)[n+](C)c2ccccc21	i	i[0.501 µM]	i	i	i	56µM
CSCC[C@@H](N)C(=O)O	nt	i	nt	nt	nt	i
O=[N+]([O-])c1ccc(C2Nc3cccc4cccc(c34)N2)cc1	?	28.2µM	44.7µM	?	i	22.4µM
COc1ccc(Br)cc1S(=O)(=O)Nc1ncccc1C	i	nt	i	?	30µM	i
CN(C)/N=C/C=C1\CCC/C(=C\c2ccc(F)c(F)c2)C1=O	?	?	39.8µM	?	i	8.91µM
CCOC(=O)c1cnc2c(C)cc(Cl)cc2c1N1CCN(C)CC1	i	i	i	i	i	i
COC(=O)C(O)(CC(=O)Nc1cc(OC)c(OC)c(OC)c1)C(F)(F)F (centres undefined)	i	i	i	i	i	i
COc1cc2c(-c3ccc4cc[nH]c4c3)c(-c3ccc(C#N)cc3)oc(=O)c2cc1OC	i	i[0.501 µM]	i	i	i	nt
C(=C\c1ccco1)/C1=NN(c2ccccc2)C(c2ccco2)C1 (centres undefined)	i	i	?	i	i	28.2µM
O=C(C[C@@H]1C/C=C\C[C@@H](Cc2ccc(F)cc2)C(=O)OCCNC1=O)NCCO	i	nt	nt	i	i	nt
CCOC(=O)c1[nH]c(C)c(/C(O)=C2\C(=O)C(=O)N(CCN3CCOCC3)C2c2ccco2)c1C (centres undefined)	i	39.8µM	?	i	i	i
SMILES	HP1b binding inh	G9a inh	BAZ2B inh	JMJD2A Tudor inh	PLK1 PBD inh	Sfp inh
NCCc1ccn[nH]1	i	i[21.5 µM]	i	i	i	i
COc1ccc(C(=O)NCC(c2cccnc2)N2CCc3ccccc32)cc1 (centres undefined)	i	?	i	i	nt	nt
COC(=O)c1c(C)[nH]c(O)c1C=Nc1ccc(Oc2ccccc2)cc1	i	i	i	?	i	i
CC(=O)N(Cc1ccc(F)cc1)C1=C(NCc2ccccc2)C(=O)c2ccccc2C1=O	?	13µM	45µM	56µM	i	i
CCN(CC)C(=O)C1=C(C)N(Cc2ccccc2)C(=O)C(CC(=O)NCCN2CCOCC2)C1 (centres undefined)	nt	nt	nt	nt	i	nt
CC1CCN(C(=O)c2ccc(S(=O)(=O)Cc3ccccc3F)c([N+](=O)[O-])c2)CC1	i	i	i	i	i	i
CC1CC(C)CN(C(=O)COC(=O)CN2C(=O)c3ccccc3C2=O)C1 (centres undefined)	i	nt	nt	i	i	nt
COc1ccc(OCC(=O)Nc2nccs2)cc1	i	?	i	i	i	i
CCC(C(=O)NC(C)(C)C)n1c(C(c2ccccc2)c2ccccc2)nc2ccccc21 (centres undefined)	nt	nt	nt	nt	i	nt
CC(C)=NNc1nc2c(c(=O)n(C)c(=O)n2C)n1C	i	nt	?	i	i	22µM
CCN(CC)CCOCCOc1ccccc1F	i	i	?	i	i	i
Cc1cc(C)n2nc(C(=O)OCC(=O)c3ccc(F)cc3)nc2n1	i	56µM	i	i	i	nt
Cc1cccc(C)c1NC(=O)CCCCCNS(=O)(=O)c1ccccc1	i	i	i	i	24µM	i
COc1ccc(C(=O)n2nc(-c3ccco3)nc2SC)cc1OC	i	20µM	i	?	?	?
COc1ccc(S(=O)(=O)NC2(C(F)(F)F)NC(=O)N(CCc3ccc(OC)c(OC)c3)C2=O)cc1 (centres undefined)	i	50µM!	i	i	i	i
COC(=O)c1c(N)sc(C(=O)NCCc2ccccc2)c1C	i	?	i	i	21µM	i
OC1(CC#CCN2CCCCC2)c2ccccc2-c2ccccc21	i	i	i	i	i	i
COc1ccc(N=c2nc(-c3ccc(C)cc3)n(-c3ccccc3)s2)cc1	?	nt	nt	i	nt	nt
O=C1CCCC2=C1Sc1ccc(Cl)cc1N2	i	i	?	i	i	i
COC(=O)N1CCC2(CCN(Cc3ccc(C#N)cc3)CC2)CC1	nt	i[12.7 µM]	nt	nt	nt	i
Cc1ccn2c(=O)cc(C)nc2c1	i	i	i	i	i	i
O=S(=O)(CCOc1ccccc1)N1CCOCC1	i	79µM	i	i	i	i
Cc1cc(C)cc(NC(=O)CCc2c(C)nc3c(c2C)c(=O)n(C)c(=O)n3C)c1	i	i	i	i	nt	nt
COc1cc(/C=C2\SC(=S)N(CCCCC(=O)O)C2=O)ccc1OS(=O)(=O)c1ccc(C)cc1	?	?	35µM	50µM	30µM	nt
CNC(=S)N/N=C/c1ccc(-c2ccc(C(=O)O)cc2)o1	?	nt	?	i[11.4 µM]	?	45µM
SMILES	HP1b binding inh	G9a inh	BAZ2B inh	JMJD2A Tudor inh	PLK1 PBD inh	Sfp inh
Cc1cc(C)cc(NC(=O)C2CCN(C(=O)[C@@H]3Cc4ccccc4CN3)CC2)c1	i	50.1µM	?	22.4µM	4.74µM	i
C/C(=N\NS(=O)(=O)c1c(C)cc(C)cc1C)c1ccncc1	i	8.9µM	i	i	i	i
O=C(c1cc([N+](=O)[O-])ccc1N1CCOCC1)N1CCN(c2ccc([N+](=O)[O-])cc2)CC1	i	11µM	i	i	i	nt
COc1c(F)c(F)cc2c(=O)c(C(=O)O)cn(C3CC3)c12	i	i	?	28µM	i	i
COc1ccc(N2CCN(C(=O)Cc3coc4ccc(C)cc34)CC2)cc1	?	16µM	40µM	?	nt	nt
CSc1nc(O)c(C(c2ccc(C)cc2)c2c(O)nc(SC)[nH]c2=O)c(=O)[nH]1	i	39.8µM	i	i	?	i

Screening data as filed in PubChem.
